High-throughput results (PubChem)
Mcl-1 Bim block: inhibitors of Bim-Mcl-1 interaction, human; actives 0.1% (n = 190,000); Q07820; Bead-based flow cytometry, Bim peptide-Mcl-1 binding; AID 1009; inhibition, % at 10 µM; in the data active = inhibition above about 40%;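 also: 0% = no compound tracer wells and 100% = peptide blocker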
14-3-3 Bad inh: disrupts binding of bovine 14-3-3 zeta to phospho-Bad peptide. TR-FRET 14-3-3zeta/Dy647-pBad peptide displacement, 1 h. inhibition, % at 21.7 µM. actives 0.71% (n = 220,000). AID 781;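 active = inhibition above about 70%, limit read from the data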;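 also: 0% = full 14-3-3 plus peptide FRET controls and 100% = background without 14-3-3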
Target sequence (P63103 whole entry, looked up): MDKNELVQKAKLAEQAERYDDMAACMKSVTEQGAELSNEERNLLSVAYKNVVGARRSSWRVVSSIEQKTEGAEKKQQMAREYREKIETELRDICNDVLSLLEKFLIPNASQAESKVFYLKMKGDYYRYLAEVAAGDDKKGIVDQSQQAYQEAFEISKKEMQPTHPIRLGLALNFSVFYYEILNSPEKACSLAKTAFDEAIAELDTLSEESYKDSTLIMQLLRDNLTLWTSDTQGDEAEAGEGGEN
Mcl1 Bid PPI: disrupts binding of human Mcl-1 to Bid peptide; actives 0.97% (n = 220,000); inhibition, % at 21.7 µM; TR-FRET Mcl-1/Bid-Dy647 peptide binding, 1536-well; Q07820;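 active = compounds that cut the binding signal by more than half at the single screening dose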;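 also: His-tagged Mcl-1 with europium anti-His antibody binding Bid BH3 peptide; 0% = Mcl-1 plus peptide wells and 100% = peptide-only wells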
Mcl1 Noxa PPI: disrupts binding of human Mcl-1 to Noxa peptide; actives 1.5% (n = 220,000); TR-FRET Mcl-1/Noxa peptide binding, 2 h; inhibition, % at 21.7 µM; Q07820;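 active = compounds that cut the protein-peptide binding signal by more than 50% relative to plate controls in a single-dose test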;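 also: His-tagged Mcl-1 with rhodamine Noxa BH3 peptide and terbium anti-His antibody; 0% = Mcl-1 plus Noxa peptide wells and 100% = peptide-only wells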
MCL1 BIM primary: inhibitors of human MCL1 binding to BIM-BH3 peptide; actives 0.68% (n = 320,000); inhibition, % at 10.9 µM; AID 2057; GST-MCL1 / FITC-Bim-BH3 fluorescence polarization; Q07820;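 active = inhibition above the mean inhibition of all tested compounds plus 3 SD, set per campaign, cut at about 40% in these data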;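 also: 0% = DMSO wells and 100% = unlabeled Bim-BH3 peptide control; higher means more loss of mP so more displacement of Bim peptide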
BCLXL inh confirm: counter-screen for MCL1 inhibitors: confirmation of human Bcl-xL inhibitors; shares compounds with MCL1 BIM primary; GST-Bcl-xL / FITC-Bim BH3 peptide FP binding; inhibition, % at 10.9 µM; actives 54% (n = 1,700);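 active = inhibition above a cutoff equal to the mean inhibition of all tested compounds plus 3 SD, cut at about 30% in these data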;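 also: 0% = DMSO wells and 100% = unlabeled Bim BH3 control peptide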
Target sequence (Q07817 whole entry, looked up): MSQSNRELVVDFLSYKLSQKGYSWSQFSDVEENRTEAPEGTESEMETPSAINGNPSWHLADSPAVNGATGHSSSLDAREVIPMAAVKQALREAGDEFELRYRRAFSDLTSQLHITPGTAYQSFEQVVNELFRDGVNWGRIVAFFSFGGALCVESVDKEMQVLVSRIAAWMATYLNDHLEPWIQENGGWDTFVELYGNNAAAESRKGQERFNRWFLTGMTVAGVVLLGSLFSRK
MCL1 BIM confirm: MCL1-BIM-BH3 interaction inhibition, confirmation. shares compounds with MCL1 BIM primary. GST-MCL1 / FITC-Bim-BH3 fluorescence polarization. inhibition, % at 10.9 µM. actives 61% (n = 1,700). AID 2168;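 active = inhibition above the average of all tested compounds plus 3 SD, cut at about 40% in these data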;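 also: 0% = DMSO wells and 100% = unlabeled Bim-BH3 control peptide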
Numbers without * were called inactive; nt = no result given; + = active, no number. This is a sample that favours compounds with a hit; in the whole collection about 2.5% have one here.

SMILES	Mcl-1 Bim block	14-3-3 Bad inh	Mcl1 Bid PPI	Mcl1 Noxa PPI	MCL1 BIM primary	others
COc1ccccc1N1C(=O)NC(=O)/C(=C/c2ccc([N+](=O)[O-])s2)C1=O	nt	10.6	-24.9	45.4	25.4
Oc1c(Cl)c(Cl)c(Cl)c(Cl)c1Cl	nt	nt	nt	nt	52.7*	BCLXL inh confirm=10.8;MCL1 BIM confirm=38.1
Nc1cccc(N=Cc2c(O)n(Cc3ccc(F)cc3)c(=O)[nH]c2=O)c1	-2.0	3.2	-27.1	9.2	83.8*	BCLXL inh confirm=15.7;MCL1 BIM confirm=1.6
Cc1ccccc1NC(=O)c1cc(-c2ccccc2)n(CCCN2CCOCC2)c1C	nt	-8.1	63.3*	4.2	4.2
O=c1[nH]c(=S)[nH]c(O)c1/C=C1/C=c2ccccc2=N1	nt	nt	nt	nt	92.3*	BCLXL inh confirm=134.6*;MCL1 BIM confirm=169.8*
Nc1cc2nc3ccccc3nc2cc1N	nt	18.4	-55.3	51.2*	140.4*	BCLXL inh confirm=+;MCL1 BIM confirm=+
CC(=O)c1ccc2c(c1)C1C(Cl)C(Sc3ccccc3[N+](=O)[O-])CC1C(C(=O)O)N2 (stereo not given)	-14.0	-3.3	41.6	109.5*	63.7*	BCLXL inh confirm=19.2;MCL1 BIM confirm=37.9
N[C@@H](CCl)C(=O)O	nt	nt	nt	nt	1.8
O=c1[nH]c(=O)n(-c2ccccc2)c(O)c1/C=C/C=Nc1ccccc1	-1.0	-14.1	-53.3	-2.9	-267.9
CC[N+](CC)(CC)CC	nt	-1.2	-49.2	-7.6	49.7*	BCLXL inh confirm=13.5;MCL1 BIM confirm=1.8
Nc1c(C(=O)NCc2ccco2)c2nc3ccccc3nc2n1Cc1ccc(F)cc1	0.0	nt	52.6*	65.5*	-0.2
COc1ccc(Cn2c(N)c(C(=O)NCc3ccco3)c3nc4ccccc4nc32)cc1	6.0	0.9	40.4	71.3*	-17.1
CC(C)[C@H]1C(=O)N2CCC[C@H]2[C@]2(O)O[C@](NC(=O)[C@@H]3C=C4c5cccc6[nH]cc(c56)C[C@H]4N(C)C3)(C(C)C)C(=O)N12	7.0	-3.1	-14.6	11.0	+	BCLXL inh confirm=106.5*;MCL1 BIM confirm=127.6*
O=c1[nH]c(=S)n(-c2ccc(Cl)cc2)c(O)c1C=Nc1ccc(N2CCOCC2)cc1	3.0	4.5	-14.8	-2.4	+	BCLXL inh confirm=185.4*;MCL1 BIM confirm=+
CCCCP(=O)(O)c1ccccc1	1.0	14.8	9.7	26.9	4.1
CC(C)OP(=O)(O)NC(=O)c1ccccc1	0.0	-9.7	13.7	8.5	3.9
COc1ccccc1-n1c(/C=C/c2ccccn2)nc2ccccc2c1=O	nt	nt	nt	nt	0.3
CCOC(=O)c1c(NC(=O)C(c2ccccc2)c2ccccc2)sc2c1C1CCN2CC1	0.0	79.1*	21.0	-13.7	3.9
COCCOC(=O)c1c(N)n(Cc2ccccc2)c2nc3ccccc3nc12	0.0	4.6	-11.2	21.2	-15.9
O=C1NC(=O)N(c2cccc(Cl)c2)C(=O)/C1=C\c1ccc(Sc2nc3ccccc3[nH]2)o1	-1.0	37.7	-5.6	52.3*	180.5*	BCLXL inh confirm=25.4;MCL1 BIM confirm=41.1*
Cc1nc2cc(C(F)(F)F)ccc2n1C1CCN(Cc2nnnn2CCc2ccccc2)CC1	-6.0	0.4	-0.9	18.6	-4.7
O=C(CF)NC(Nc1cccc2cccnc12)C(Cl)(Cl)Cl (stereo not given)	-1.0	6.0	-35.1	-11.9	11.5
CCOc1ccc(N2C(=O)NC(=O)/C(=C\c3cc(OC)c(OC)cc3[N+](=O)[O-])C2=O)cc1	-1.0	-1.4	-17.7	31.7	19.1
COC(=O)C1=C(c2ccc(OC(F)(F)F)cc2)C[C@@H]2CC[C@H]1N2C(=O)NCCOc1ccc(OC)cc1	nt	nt	nt	nt	9.2
COc1ccc(C2SCC(=O)Nc3c2c(C)nn3-c2ccccc2)cc1 (stereo not given)	0.0	-1.7	-0.9	8.4	4.0
CCCC[N+]12C3C[C@H](C4[C@H](O)[C@]5(C[C@@H]41)c1ccccc1N(C)[C@@H]35)[C@H](CC)[C@H]2O (stereo not given in full)	nt	nt	nt	nt	-15.7
N[C@@H](Cc1c[nH]c2ccccc12)c1nnc(SCc2ccccc2)o1	2.0	16.1	-39.9	29.3	-4.0
CN1Cc2c(c(C#N)c(N)n(C)c2=S)CC1(C)C	5.0	-5.9	-64.7	15.3	102.7*	BCLXL inh confirm=144.0*;MCL1 BIM confirm=184.6*
O=[N+]([O-])c1cc(S(=O)(=O)c2ccc(O)c([N+](=O)[O-])c2)ccc1O	0.0	0.3	-70.0	84.9*	47.3*	BCLXL inh confirm=24.0;MCL1 BIM confirm=71.9*
